Test results: the supplement of paper PMC10849652
Of roughly 8,800 targets only a part is listed; those with a hit were picked by preference. About 0.5% of all pairs of compound and target were hits.

Legend:
Assay in all cases: log2 fold change, soluble protein after heating vs DMSO (PISA); higher = thermal stabilisation; K562 lysate, 10 uM; active = over 0.2 and 3.5 SD of the protein, either way, in both replicates (recomputed)
alvocidib = compound: CN1CC[C@H](c2c(O)cc(O)c3c(=O)cc(-c4ccccc4Cl)oc23)[C@H](O)C1 [alvocidib]
Summary of the method: (§1)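 Dounce homogenisation of K562 pellets in PBS pH 7.4 with 1 mM MgCl2 produced a crude extract, used at 1 mg/mL protein. Exposure to 10 μM compound lasted 30 min, and aliquots were then heated for 3 min across 48°C-58°C, pooled and brought to 0.5% NP-40 at 4°C. The supernatant after 21,000xg for 90 min was quantified by TMTpro 16plex LC-MS/MS with channel sums equalised. Duplicate values are given as log-two fold change in thermal stability relative to solvent controls.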

Tubastatin A = compound: CN1CCc2c(c3ccccc3n2Cc2ccc(C(=O)NO)cc2)C1 [Tubastatin A]
Summary of the method: as §1

[1] = compound: CNC(=O)C1=CC=CC=C1NC2=NC(=NC=C2Cl)NC3=C(C=C(C=C3)N4CCOCC4)OC
Summary of the method: as §1

defactinib = compound: CNC(=O)c1ccc(Nc2ncc(C(F)(F)F)c(NCc3nccnc3N(C)S(C)(=O)=O)n2)cc1 [defactinib]
Summary of the method: as §1

[2] = compound: CNc1nc(-c2ccc3c(N)n[nH]c3c2)cc(N2C[C@@H](C(=O)NC3CCCCC3)CC[C@H]2C)n1
Summary of the method: as §1

encorafenib = compound: COC(=O)N[C@@H](C)CNc1nccc(-c2cn(C(C)C)nc2-c2cc(Cl)cc(NS(C)(=O)=O)c2F)n1 [encorafenib]
Summary of the method: as §1

[3] = compound: COC(=O)[C@H](CCSC)NC(=O)C1=C(C=C(C=C1)NC[C@H](CS)N)C2=CC=CC=C2
Summary of the method: as §1

alisertib = compound: COc1cc(Nc2ncc3c(n2)-c2ccc(Cl)cc2C(c2c(F)cccc2OC)=NC3)ccc1C(=O)O [alisertib]
Summary of the method: as §1

[4] = compound: COc1cc2nc(-c3cc(F)ccc3O)nc(N[C@@H]3CNC[C@H]3C(C)(C)O)c2cc1OC
Summary of the method: as §1

gefitinib = compound: COc1cc2ncnc(Nc3ccc(F)c(Cl)c3)c2cc1OCCCN1CCOCC1 [gefitinib]
Summary of the method: as §1

lapatinib = compound: CS(=O)(=O)CCNCc1ccc(-c2ccc3ncnc(Nc4ccc(OCc5cccc(F)c5)c(Cl)c4)c3c2)o1 [lapatinib]
Summary of the method: as §1

pictilisib = compound: CS(=O)(=O)N1CCN(Cc2cc3nc(-c4cccc5[nH]ncc45)nc(N4CCOCC4)c3s2)CC1 [pictilisib]
Summary of the method: as §1

crizotinib = compound: C[C@@H](Oc1cc(-c2cnn(C3CCNCC3)c2)cnc1N)c1c(Cl)ccc(F)c1Cl [crizotinib]
Summary of the method: as §1

[5] = compound: C[C@H](C1=CC=C(C=C1)C(=O)NC2=C3C=CNC3=NC=C2)N
Summary of the method: as §1

duvelisib = compound: C[C@H](Nc1ncnc2nc[nH]c12)c1cc2cccc(Cl)c2c(=O)n1-c1ccccc1 [duvelisib]
Summary of the method: as §1

gandotinib = compound: Cc1cc(Nc2cc(CN3CCOCC3)c3nc(C)c(Cc4ccc(Cl)cc4F)n3n2)n[nH]1 [gandotinib]
Summary of the method: as §1

tozasertib = compound: Cc1cc(Nc2cc(N3CCN(C)CC3)nc(Sc3ccc(NC(=O)C4CC4)cc3)n2)n[nH]1 [tozasertib]
Summary of the method: as §1

doramapimod = compound: Cc1ccc(-n2nc(C(C)(C)C)cc2NC(=O)Nc2ccc(OCCN3CCOCC3)c3ccccc23)cc1 [doramapimod]
Summary of the method: as §1

bafetinib = compound: Cc1ccc(NC(=O)c2ccc(CN3CC[C@H](N(C)C)C3)c(C(F)(F)F)c2)cc1Nc1nccc(-c2cncnc2)n1 [bafetinib]
Summary of the method: as §1

[6] = compound: Cc1cccc(CC(=O)N2CCc3c2ccc(-c2cn(C)c4ncnc(N)c24)c3F)n1
Summary of the method: as §1

Measured: log2 fold change

SSB (UniProt E7ERC4)
active: [5] 1.41
inactive: alvocidib 0.132 | Tubastatin A 0.154 | [1] -0.072 | defactinib -0.285 | [2] -0.023 | encorafenib 0.081 | [3] 0.013 | alisertib -0.091 | [4] 0.095 | gefitinib 0.072 | lapatinib -0.151 | pictilisib -0.15 | crizotinib -0.103 | duvelisib 0.141 | gandotinib -0.263 | tozasertib -0.028 | doramapimod 0.032 | bafetinib -0.271 | [6] -0.121

SNRPD2 (UniProt P62316)
Sequence of UniProt P62316 (P62316 whole entry, looked up): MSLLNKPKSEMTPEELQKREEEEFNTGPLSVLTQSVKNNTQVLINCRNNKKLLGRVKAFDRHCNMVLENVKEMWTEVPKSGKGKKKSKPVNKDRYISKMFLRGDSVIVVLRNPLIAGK
inactive: alvocidib -0.054 | Tubastatin A 0.027 | [1] -0.003 | defactinib -0.019 | [2] 0.021 | encorafenib 0.005 | [3] -0.027 | alisertib 0.014 | [4] 0.029 | gefitinib -0.02 | lapatinib 0.017 | pictilisib -0.01 | crizotinib 0.016 | [5] -0.055 | duvelisib 0.018 | gandotinib 0.057 | tozasertib -0.014 | doramapimod -0.009 | bafetinib 0.078 | [6] 0.052

SNRNP40 (UniProt Q96DI7)
Sequence of UniProt Q96DI7 (Q96DI7 whole entry, looked up): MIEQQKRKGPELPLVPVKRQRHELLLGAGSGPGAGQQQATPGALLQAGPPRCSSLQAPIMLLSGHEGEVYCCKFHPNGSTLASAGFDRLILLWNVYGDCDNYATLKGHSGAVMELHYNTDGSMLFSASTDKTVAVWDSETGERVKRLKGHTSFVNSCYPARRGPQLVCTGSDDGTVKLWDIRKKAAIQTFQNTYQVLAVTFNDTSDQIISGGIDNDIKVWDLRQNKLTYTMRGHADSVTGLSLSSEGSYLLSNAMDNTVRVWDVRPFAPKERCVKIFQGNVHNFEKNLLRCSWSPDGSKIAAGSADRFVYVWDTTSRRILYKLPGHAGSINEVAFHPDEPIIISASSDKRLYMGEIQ
inactive: alvocidib -0.026 | Tubastatin A 0.021 | [1] -0.019 | defactinib -0.009 | [2] -0.021 | encorafenib -0.025 | [3] -0.01 | alisertib 0.016 | [4] -0.004 | gefitinib -0.01 | lapatinib -0.014 | pictilisib 0.063 | crizotinib -0.042 | [5] -0.075 | duvelisib -0.006 | gandotinib 0.167 | tozasertib 0.015 | doramapimod 0.121 | bafetinib 0.011 | [6] 0.089

SFR1 isoform 2 (UniProt Q86XK3)
Sequence of UniProt Q86XK3 (Q86XK3 whole entry, looked up): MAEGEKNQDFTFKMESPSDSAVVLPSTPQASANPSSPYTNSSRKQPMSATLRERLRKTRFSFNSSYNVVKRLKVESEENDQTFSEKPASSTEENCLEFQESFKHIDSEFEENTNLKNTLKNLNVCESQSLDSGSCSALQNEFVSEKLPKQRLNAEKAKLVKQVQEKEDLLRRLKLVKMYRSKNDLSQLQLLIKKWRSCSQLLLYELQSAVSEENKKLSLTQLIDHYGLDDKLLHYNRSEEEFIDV
active: [6] 0.261
inactive: alvocidib -0.014 | Tubastatin A -0.003 | [1] -0.009 | defactinib -0.155 | [2] -0.005 | encorafenib 0.014 | [3] -0.007 | alisertib 0.004 | [4] -0.007 | gefitinib -0.03 | lapatinib 0.001 | pictilisib 0.053 | crizotinib 0.006 | [5] 0.09 | duvelisib 0.043 | gandotinib 0.169 | tozasertib -0.002 | doramapimod 0.068 | bafetinib -0.097

SPATA5L1 (UniProt Q9BVQ7)
Sequence of UniProt Q9BVQ7 (Q9BVQ7 whole entry, looked up): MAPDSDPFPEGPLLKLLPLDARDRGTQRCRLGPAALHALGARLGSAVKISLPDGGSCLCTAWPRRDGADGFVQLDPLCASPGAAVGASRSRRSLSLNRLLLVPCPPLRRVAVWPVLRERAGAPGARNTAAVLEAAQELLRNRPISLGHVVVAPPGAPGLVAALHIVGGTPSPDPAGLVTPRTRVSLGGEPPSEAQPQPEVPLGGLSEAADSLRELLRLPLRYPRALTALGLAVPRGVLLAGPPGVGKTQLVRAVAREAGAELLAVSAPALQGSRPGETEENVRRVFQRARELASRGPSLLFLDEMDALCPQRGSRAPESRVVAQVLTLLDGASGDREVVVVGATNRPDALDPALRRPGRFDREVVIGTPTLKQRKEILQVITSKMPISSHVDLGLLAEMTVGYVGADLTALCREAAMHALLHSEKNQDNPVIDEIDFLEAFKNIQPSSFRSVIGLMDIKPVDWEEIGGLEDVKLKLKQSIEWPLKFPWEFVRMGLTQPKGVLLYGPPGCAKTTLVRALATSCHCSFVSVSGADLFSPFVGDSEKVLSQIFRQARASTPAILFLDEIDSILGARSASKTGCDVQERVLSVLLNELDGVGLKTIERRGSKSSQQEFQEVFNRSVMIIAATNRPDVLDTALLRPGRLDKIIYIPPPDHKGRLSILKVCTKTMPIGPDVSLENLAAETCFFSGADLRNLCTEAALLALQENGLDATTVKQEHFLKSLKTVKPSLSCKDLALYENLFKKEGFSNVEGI
inactive: alvocidib 0.022 | Tubastatin A -0.16 | [1] 0.019 | defactinib 0.036 | [2] 0.23 | encorafenib 0 | [3] -0.061 | alisertib 0.024 | [4] -0.052 | gefitinib -0.013 | lapatinib -0.017 | pictilisib 0.011 | crizotinib -0.107 | [5] 0.016 | duvelisib 0.001 | gandotinib -0.076 | tozasertib 0.013 | doramapimod -0.035 | bafetinib -0.001 | [6] 0.049

SKA2 (UniProt Q8WVK7)
Sequence of UniProt Q8WVK7 (Q8WVK7 whole entry, looked up): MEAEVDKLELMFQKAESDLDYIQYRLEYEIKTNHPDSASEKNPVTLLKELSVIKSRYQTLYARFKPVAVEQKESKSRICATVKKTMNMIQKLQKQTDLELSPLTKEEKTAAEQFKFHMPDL
inactive: alvocidib 0.003 | Tubastatin A -0.119 | [1] -0.077 | defactinib -0.014 | [2] -0.02 | encorafenib 0.032 | [3] -0.001 | alisertib 0.036 | [4] -0.009 | gefitinib 0.006 | lapatinib 0.005 | pictilisib -0.004 | crizotinib 0.027 | [5] 0.048 | duvelisib -0.004 | gandotinib -0.029 | tozasertib 0.048 | doramapimod -0.09 | bafetinib -0.017 | [6] 0.009

SLC29A2 (UniProt Q14542)
Sequence of UniProt Q14542 (Q14542 whole entry, looked up): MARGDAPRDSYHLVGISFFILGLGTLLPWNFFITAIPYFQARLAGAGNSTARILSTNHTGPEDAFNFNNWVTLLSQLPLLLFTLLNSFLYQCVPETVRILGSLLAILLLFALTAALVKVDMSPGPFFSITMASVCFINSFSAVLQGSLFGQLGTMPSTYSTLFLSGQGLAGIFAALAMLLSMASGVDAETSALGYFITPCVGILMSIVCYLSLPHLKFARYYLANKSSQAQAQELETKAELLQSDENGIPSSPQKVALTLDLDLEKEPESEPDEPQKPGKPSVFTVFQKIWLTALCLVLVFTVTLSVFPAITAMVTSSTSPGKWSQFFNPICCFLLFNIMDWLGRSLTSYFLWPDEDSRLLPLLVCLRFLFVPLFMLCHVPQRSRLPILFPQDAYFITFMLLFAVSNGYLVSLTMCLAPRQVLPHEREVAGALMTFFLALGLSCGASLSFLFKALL
active: [5] -0.558
inactive: alvocidib -0.134 | Tubastatin A -0.018 | [1] 0.187 | defactinib -0.011 | [2] -0.042 | encorafenib 0.025 | [3] 0.007 | alisertib -0.031 | [4] 0.008 | gefitinib 0.046 | lapatinib -0.006 | pictilisib 0.04 | crizotinib -0.068 | duvelisib 0.083 | gandotinib 0.159 | tozasertib 0.035 | doramapimod -0.023 | bafetinib 0.045 | [6] 0.146

STK26 (UniProt Q9P289)
Sequence of UniProt Q9P289 (Q9P289 whole entry, looked up): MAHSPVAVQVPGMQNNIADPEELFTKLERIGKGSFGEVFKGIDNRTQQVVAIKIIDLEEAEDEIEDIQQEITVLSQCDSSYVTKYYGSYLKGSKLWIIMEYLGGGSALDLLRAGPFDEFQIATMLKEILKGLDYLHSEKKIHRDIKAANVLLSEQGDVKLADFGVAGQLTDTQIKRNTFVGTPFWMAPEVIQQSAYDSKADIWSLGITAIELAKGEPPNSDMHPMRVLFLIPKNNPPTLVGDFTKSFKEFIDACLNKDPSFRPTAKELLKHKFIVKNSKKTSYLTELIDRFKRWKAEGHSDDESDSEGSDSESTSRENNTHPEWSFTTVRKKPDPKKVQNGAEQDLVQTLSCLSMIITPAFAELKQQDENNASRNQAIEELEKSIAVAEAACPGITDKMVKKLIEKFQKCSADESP
inactive: alvocidib 0.027 | Tubastatin A -0.041 | [1] 0.003 | defactinib 0.008 | [2] -0.06 | encorafenib 0.001 | [3] 0.009 | alisertib -0.004 | [4] 0.022 | gefitinib -0.016 | lapatinib -0.011 | pictilisib 0.024 | crizotinib 0.007 | [5] -0.003 | duvelisib 0.005 | gandotinib 0.061 | tozasertib 0.005 | doramapimod -0.036 | bafetinib -0.015 | [6] -0.004

STK24 (UniProt B4DR80)
inactive: alvocidib -0.029 | Tubastatin A 0.02 | [1] -0.022 | defactinib 0.11 | [2] -0.008 | encorafenib -0.012 | [3] -0.039 | alisertib -0.037 | [4] 0.078 | gefitinib -0.052 | lapatinib 0.006 | pictilisib 0 | crizotinib 0.044 | [5] 0.034 | duvelisib -0.016 | gandotinib 0.089 | tozasertib 0.001 | doramapimod -0.054 | bafetinib 0.004 | [6] 0

SLC25A17 (UniProt O43808)
Sequence of UniProt O43808 (O43808 whole entry, looked up): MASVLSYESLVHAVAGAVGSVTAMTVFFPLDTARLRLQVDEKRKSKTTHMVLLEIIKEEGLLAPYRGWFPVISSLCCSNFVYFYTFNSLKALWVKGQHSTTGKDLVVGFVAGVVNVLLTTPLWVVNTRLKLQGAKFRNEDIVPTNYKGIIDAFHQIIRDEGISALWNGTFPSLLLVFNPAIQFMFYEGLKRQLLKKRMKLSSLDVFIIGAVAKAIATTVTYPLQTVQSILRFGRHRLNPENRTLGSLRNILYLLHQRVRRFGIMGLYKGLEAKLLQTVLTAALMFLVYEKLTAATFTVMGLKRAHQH
inactive: alvocidib -0.216 | Tubastatin A 0.094 | [1] 0.007 | defactinib -0.036 | [2] 0.006 | encorafenib 0.004 | [3] -0.009 | alisertib 0.019 | [4] -0.011 | gefitinib 0.026 | lapatinib -0.033 | pictilisib 0.015 | crizotinib -0.052 | duvelisib 0.029 | gandotinib 0.072 | tozasertib -0.069 | doramapimod 0.007 | bafetinib -0.066 | [6] 0.085
active: [5] -0.303

SP1 (UniProt P08047)
Sequence of UniProt P08047 (P08047 whole entry, looked up): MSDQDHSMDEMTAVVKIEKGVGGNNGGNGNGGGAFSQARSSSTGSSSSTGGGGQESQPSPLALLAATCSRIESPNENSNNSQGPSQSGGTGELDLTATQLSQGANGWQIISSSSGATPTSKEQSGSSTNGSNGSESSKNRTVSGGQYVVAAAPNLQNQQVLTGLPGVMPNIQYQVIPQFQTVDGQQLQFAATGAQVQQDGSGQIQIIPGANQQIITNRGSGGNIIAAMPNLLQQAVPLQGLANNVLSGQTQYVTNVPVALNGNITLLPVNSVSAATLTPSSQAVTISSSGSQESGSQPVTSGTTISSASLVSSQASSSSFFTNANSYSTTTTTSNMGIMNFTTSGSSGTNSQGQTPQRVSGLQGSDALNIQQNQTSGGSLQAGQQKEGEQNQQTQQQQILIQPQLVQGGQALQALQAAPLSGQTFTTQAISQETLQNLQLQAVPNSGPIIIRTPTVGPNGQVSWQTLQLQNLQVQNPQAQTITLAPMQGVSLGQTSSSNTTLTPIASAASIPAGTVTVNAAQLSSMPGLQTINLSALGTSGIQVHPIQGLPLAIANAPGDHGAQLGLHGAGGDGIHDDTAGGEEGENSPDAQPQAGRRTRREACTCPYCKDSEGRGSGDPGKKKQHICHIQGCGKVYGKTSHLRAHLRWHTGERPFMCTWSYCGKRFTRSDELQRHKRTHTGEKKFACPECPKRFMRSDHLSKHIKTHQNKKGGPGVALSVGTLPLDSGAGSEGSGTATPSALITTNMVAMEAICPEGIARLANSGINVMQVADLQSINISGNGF
inactive: alvocidib -0.017 | Tubastatin A -0.013 | [1] 0.053 | defactinib 0.03 | [2] 0.104 | encorafenib 0.073 | [3] -0.087 | alisertib 0.005 | [4] -0.06 | gefitinib 0.003 | lapatinib 0.077 | pictilisib 0.009 | crizotinib 0.022 | [5] -0.024 | duvelisib -0.063 | gandotinib 0.056 | tozasertib -0.049 | doramapimod 0.095 | bafetinib -0.027 | [6] 0.031

SMC4 (UniProt Q9NTJ3)
inactive: alvocidib 0.03 | Tubastatin A -0.079 | [1] -0.006 | defactinib -0.003 | [2] -0.008 | encorafenib 0.004 | [3] 0.024 | alisertib 0.001 | [4] 0 | gefitinib -0.024 | lapatinib -0.028 | pictilisib -0.002 | crizotinib -0.007 | [5] 0.068 | duvelisib 0.009 | gandotinib -0.154 | tozasertib -0.012 | doramapimod -0.026 | bafetinib -0.021 | [6] -0.051

STARD3 isoform 3 (UniProt Q14849)
Sequence of UniProt Q14849 (Q14849 whole entry, looked up): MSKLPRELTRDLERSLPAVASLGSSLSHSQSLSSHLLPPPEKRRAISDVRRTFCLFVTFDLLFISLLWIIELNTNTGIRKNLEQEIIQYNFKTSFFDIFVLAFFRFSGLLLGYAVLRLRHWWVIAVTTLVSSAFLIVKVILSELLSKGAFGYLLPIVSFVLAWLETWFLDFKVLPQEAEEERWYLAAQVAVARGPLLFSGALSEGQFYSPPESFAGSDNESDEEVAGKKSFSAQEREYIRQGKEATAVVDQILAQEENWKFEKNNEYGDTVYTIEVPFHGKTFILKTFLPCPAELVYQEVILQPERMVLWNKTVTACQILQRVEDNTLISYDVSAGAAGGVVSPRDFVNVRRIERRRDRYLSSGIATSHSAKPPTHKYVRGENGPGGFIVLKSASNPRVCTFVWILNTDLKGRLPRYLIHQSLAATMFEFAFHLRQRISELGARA
inactive: alvocidib -0.037 | Tubastatin A 0.079 | [1] 0.004 | defactinib -0.019 | [2] 0.068 | encorafenib -0.029 | [3] 0.055 | alisertib -0.007 | [4] -0.059 | gefitinib 0.081 | lapatinib -0.094 | pictilisib -0.087 | crizotinib -0.024 | [5] -0.072 | duvelisib -0.005 | gandotinib 0.027 | tozasertib -0.075 | doramapimod 0.021 | bafetinib -0.209 | [6] 0.084

SRSF7 (UniProt Q16629)
Sequence of UniProt Q16629 (Q16629 whole entry, looked up): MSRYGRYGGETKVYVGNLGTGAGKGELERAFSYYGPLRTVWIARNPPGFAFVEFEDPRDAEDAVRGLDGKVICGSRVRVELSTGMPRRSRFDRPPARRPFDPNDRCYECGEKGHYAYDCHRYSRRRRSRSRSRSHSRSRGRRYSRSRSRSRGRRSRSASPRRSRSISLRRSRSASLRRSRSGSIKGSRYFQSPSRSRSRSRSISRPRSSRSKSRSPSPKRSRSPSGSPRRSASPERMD
active: [5] -0.218
inactive: alvocidib -0.2 | Tubastatin A -0.005 | [1] -0.057 | defactinib -0.06 | [2] 0.051 | encorafenib 0.032 | [3] 0.049 | alisertib 0.006 | [4] 0.038 | gefitinib 0.067 | lapatinib -0.061 | pictilisib 0.075 | crizotinib 0.084 | duvelisib 0.058 | gandotinib 0 | tozasertib 0.036 | doramapimod -0.01 | bafetinib 0.05 | [6] 0.194

SYPL1 (UniProt Q16563)
Sequence of UniProt Q16563 (Q16563 whole entry, looked up): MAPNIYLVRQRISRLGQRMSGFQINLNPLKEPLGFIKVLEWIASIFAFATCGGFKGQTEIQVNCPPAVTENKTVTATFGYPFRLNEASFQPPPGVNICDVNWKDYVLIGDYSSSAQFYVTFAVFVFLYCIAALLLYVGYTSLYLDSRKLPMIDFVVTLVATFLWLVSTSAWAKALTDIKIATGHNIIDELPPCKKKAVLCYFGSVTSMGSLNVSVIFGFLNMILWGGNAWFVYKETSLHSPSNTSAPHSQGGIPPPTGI
active: [5] -0.376
inactive: alvocidib -0.132 | Tubastatin A 0.057 | [1] -0.007 | defactinib -0.014 | [2] 0.029 | encorafenib 0.013 | [3] -0.022 | alisertib 0.016 | [4] 0.012 | gefitinib -0.033 | lapatinib 0.015 | pictilisib -0.025 | crizotinib -0.001 | duvelisib 0.004 | gandotinib 0.16 | tozasertib -0.028 | doramapimod -0.009 | bafetinib -0.034 | [6] 0.163

SMN1 (UniProt Q16637)
Sequence of UniProt Q16637 (Q16637 whole entry, looked up): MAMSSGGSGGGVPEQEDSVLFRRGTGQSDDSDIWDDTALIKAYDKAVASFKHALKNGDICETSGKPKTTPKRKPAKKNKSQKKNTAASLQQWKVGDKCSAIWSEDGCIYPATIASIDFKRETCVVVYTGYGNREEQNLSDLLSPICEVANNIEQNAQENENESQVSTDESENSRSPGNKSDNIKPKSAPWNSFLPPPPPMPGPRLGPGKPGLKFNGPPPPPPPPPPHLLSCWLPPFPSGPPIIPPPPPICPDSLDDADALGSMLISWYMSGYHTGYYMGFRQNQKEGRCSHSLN
inactive: alvocidib -0.05 | Tubastatin A -0.173 | [1] 0.017 | defactinib -0.023 | [2] -0.01 | encorafenib 0.03 | [3] 0.149 | alisertib 0.062 | [4] -0.024 | gefitinib -0.064 | lapatinib 0.086 | pictilisib 0.035 | crizotinib -0.183 | [5] -0.031 | duvelisib 0.021 | gandotinib -0.056 | tozasertib 0.049 | doramapimod 0.022 | bafetinib 0.036 | [6] 0.158
